Test in all cases: yeast three-hybrid, YBZ-1, SC-Leu-His + 0.5 mM 3-AT, 4 days
Holding throughout (conditions): tags: N-Gal4 AD-HA kept; label: inside an RPR1-promoter hybrid RNA with tandem MS2 sites; ssRNA

One experiment addresses PUM1 PUF domain R4-APT (Homo sapiens, UniProt Q14671 828-1176, N971A;H972P;Q975T). The essentials: (§1)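 Sequencing with Illumina followed PCR amplification of the repeat regions from transformants grown four days on SC-Leu (input) or SC-Leu-His + 0.5 mM 3-AT (selection). The transformants were strain YBZ-1 with a LexA–MS2 coat fusion and a HIS3 reporter, carrying Pumilio-1 PUF domain libraries and matching RNA elements. The interaction score is the log change in variant frequency from input to selection, computed in log2 with a pseudocount of 1 for absent variants.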

The next experiment addresses PUM1 PUF domain R4-VNN (Homo sapiens, UniProt Q14671 828-1176, N971V;H972N;Q975N). The method, boiled down: as §1
For another experiment, the target named is PUM1 PUF domain R4-DHC (Homo sapiens, UniProt Q14671 828-1176, N971D;Q975C). The essentials:
as §1

Another experiment deals with PUM1 PUF domain R3-RRC (Homo sapiens, UniProt Q14671 828-1176, C935R;Q939C). The essentials: as §1
The target of another experiment is PUM1 PUF domain R3-TWW (Homo sapiens, UniProt Q14671 828-1176, C935T;R936W;Q939W). The method, boiled down: as §1
For another experiment, the target named is PUM1 PUF domain R5-RGS (Homo sapiens, UniProt Q14671 828-1176, C1007R;R1008G;Q1011S). The essentials:
as §1

For a further experiment, the target named is PUM1 PUF domain R5-KSV (Homo sapiens, UniProt Q14671 828-1176, C1007K;R1008S;Q1011V). The essentials: as §1
The next experiment deals with PUM1 PUF domain R5-KST (Homo sapiens, UniProt Q14671 828-1176, C1007K;R1008S;Q1011T). The method, boiled down: as §1
The target in another experiment is PUM1 PUF domain R5-RPD (Homo sapiens, UniProt Q14671 828-1176, C1007R;R1008P;Q1011D). The essentials: as §1
The next experiment has as its target PUM1 PUF domain R5-RNW (Homo sapiens, UniProt Q14671 828-1176, C1007R;R1008N;Q1011W). The essentials: as §1
For a further experiment, the target named is PUM1 PUF domain R3-ATE (Homo sapiens, UniProt Q14671 828-1176, C935A;R936T;Q939E). The method, boiled down: as §1
For the next experiment, the target named is PUM1 PUF domain R5-RHQ (Homo sapiens, UniProt Q14671 828-1176, C1007R;R1008H). The essentials: as §1
In another experiment the target is T1, PUM1 PUF domain R6-RFC (Homo sapiens, UniProt Q14671 828-1176, N1043R;Y1044F;Q1047C).
T1 sequence: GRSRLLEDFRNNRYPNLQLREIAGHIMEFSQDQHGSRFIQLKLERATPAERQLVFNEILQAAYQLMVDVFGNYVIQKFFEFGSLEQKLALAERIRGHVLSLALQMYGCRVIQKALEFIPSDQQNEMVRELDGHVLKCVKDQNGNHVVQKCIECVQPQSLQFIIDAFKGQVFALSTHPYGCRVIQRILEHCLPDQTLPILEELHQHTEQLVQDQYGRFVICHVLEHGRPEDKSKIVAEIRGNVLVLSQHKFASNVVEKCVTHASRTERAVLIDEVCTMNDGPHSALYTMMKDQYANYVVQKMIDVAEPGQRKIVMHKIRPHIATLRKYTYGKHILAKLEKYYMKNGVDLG
The method, boiled down:
as §1

The target in another experiment is PUM1 PUF domain R8-QFQ (Homo sapiens, UniProt Q14671 828-1176, N1122Q;Y1123F). The essentials:
as §1

Another experiment concerns the target T2, PUM1 PUF domain R6-LYS (Homo sapiens, UniProt Q14671 828-1176, N1043L;Q1047S).
T2 sequence: T1 sequence with R216L, F217Y, C220S
The essentials: as §1

A further experiment has as its target PUM1 PUF domain R3-APL (Homo sapiens, UniProt Q14671 828-1176, C935A;R936P;Q939L). The method, boiled down:
as §1

Another experiment deals with PUM1 PUF domain R4-SRL (Homo sapiens, UniProt Q14671 828-1176, N971S;H972R;Q975L). The method, boiled down:
as §1

The target of a further experiment is PUM1 PUF domain R4-YRL (Homo sapiens, UniProt Q14671 828-1176, N971Y;H972R;Q975L). The method, boiled down: as §1
The next experiment concerns the target PUM1 PUF domain R5-QRK (Homo sapiens, UniProt Q14671 828-1176, C1007Q;Q1011K). The essentials: as §1
For a further experiment, the target named is PUM1 PUF domain R8-RHG (Homo sapiens, UniProt Q14671 828-1176, N1122R;Y1123H;Q1126G). The essentials: as §1

Where a chain is given by its changes, count along the chain named.

Regarding “GGCUAGAACUAGUGGAUCCCCCGGCGCCCGGCGGCUCGAGCCCGGGUAAGUGUAUAUAGUCUGCAUGCCGCCGGGCGCCAUGCCUGCAGGUCGACUCUAGAAAACAUG”, the binding signal with PUM1 PUF domain R4-APT is 2.95 log2 enrichment (interaction score); with PUM1 PUF domain R4-VNN, 3.82 log2 enrichment (interaction score); with PUM1 PUF domain R4-DHC it was 6.39 log2 enrichment (interaction score).
Take “GGCUAGAACUAGUGGAUCCCCCGGCGCCCGGCGGCUCGAGCCCGGGUAAGUGUAAUUAGUCUGCAUGCCGCCGGGCGCCAUGCCUGCAGGUCGACUCUAGAAAACAUG”: the binding signal in the experiment with PUM1 PUF domain R3-RRC is 3.79 log2 enrichment (interaction score); in the experiment with PUM1 PUF domain R3-TWW it was 1.77 log2 enrichment (interaction score).
Regarding “GGCUAGAACUAGUGGAUCCCCCGGCGCCCGGCGGCUCGAGCCCGGGUAAGUGUCAAUAGUCUGCAUGCCGCCGGGCGCCAUGCCUGCAGGUCGACUCUAGAAAACAUG”, the binding signal with PUM1 PUF domain R5-RGS is 2.45 log2 enrichment (interaction score); in the experiment with PUM1 PUF domain R5-KSV, 3.48 log2 enrichment (interaction score); in the experiment with PUM1 PUF domain R5-KST, 4.03 log2 enrichment (interaction score); with PUM1 PUF domain R5-RPD, 3.41 log2 enrichment (interaction score); with PUM1 PUF domain R5-RNW it was 0.29 log2 enrichment (interaction score).
For the sequence “GGCUAGAACUAGUGGAUCCCCCGGCGCCCGGCGGCUCGAGCCCGGGUAAGUGUUAAUAGUCUGCAUGCCGCCGGGCGCCAUGCCUGCAGGUCGACUCUAGAAAACAUG”, the binding signal is 2.13 log2 enrichment (interaction score) with PUM1 PUF domain R5-RGS; 2.74 log2 enrichment (interaction score) with PUM1 PUF domain R5-KSV; 2.74 log2 enrichment (interaction score) in the experiment with PUM1 PUF domain R5-KST; 2.4 log2 enrichment (interaction score) with PUM1 PUF domain R5-RPD; 2.82 log2 enrichment (interaction score) in the experiment with PUM1 PUF domain R5-RNW.
“GGCUAGAACUAGUGGAUCCCCCGGCGCCCGGCGGCUCGAGCCCGGGUAAGUGUAAGUAGUCUGCAUGCCGCCGGGCGCCAUGCCUGCAGGUCGACUCUAGAAAACAUG”: in the experiment with PUM1 PUF domain R3-ATE, the binding signal was 3.33 log2 enrichment (interaction score).
Take “GGCUAGAACUAGUGGAUCCCCCGGCGCCCGGCGGCUCGAGCCCGGGUAAGUGUGAAUAGUCUGCAUGCCGCCGGGCGCCAUGCCUGCAGGUCGACUCUAGAAAACAUG”: in the experiment with PUM1 PUF domain R5-RHQ, the binding signal is 4.24 log2 enrichment (interaction score).
Turning to “GGCUAGAACUAGUGGAUCCCCCGGCGCCCGGCGGCUCGAGCCCGGGUAAGUGAAAAUAGUCUGCAUGCCGCCGGGCGCCAUGCCUGCAGGUCGACUCUAGAAAACAUG”, the binding signal with PUM1 PUF domain R6-RFC is 1.2 log2 enrichment (interaction score).
“GGCUAGAACUAGUGGAUCCCCCGGCGCCCGGCGGCUCGAGCCCGGGUAAGUGUAAAUAGUCUGCAUGCCGCCGGGCGCCAUGCCUGCAGGUCGACUCUAGAAAACAUG”: the binding signal was 4.02 log2 enrichment (interaction score) with PUM1 PUF domain R4-APT; 2.91 log2 enrichment (interaction score) with PUM1 PUF domain R8-QFQ; 3.99 log2 enrichment (interaction score) with PUM1 PUF domain R4-DHC; 4.98 log2 enrichment (interaction score) with PUM1 PUF domain R6-LYS; 3.61 log2 enrichment (interaction score) in the experiment with PUM1 PUF domain R3-TWW; 3.04 log2 enrichment (interaction score) with PUM1 PUF domain R3-APL. Further, the binding signal in the experiment with PUM1 PUF domain R4-SRL is 3.87 log2 enrichment (interaction score); with PUM1 PUF domain R4-YRL, 3.01 log2 enrichment (interaction score); in the experiment with PUM1 PUF domain R5-QRK, 2.97 log2 enrichment (interaction score); with PUM1 PUF domain R8-RHG, 4.31 log2 enrichment (interaction score); with PUM1 PUF domain R6-RFC, 4.13 log2 enrichment (interaction score).
On to “GGCUAGAACUAGUGGAUCCCCCGGCGCCCGGCGGCUCGAGCCCGGGUAAGUGUACAUAGUCUGCAUGCCGCCGGGCGCCAUGCCUGCAGGUCGACUCUAGAAAACAUG”, for which the binding signal with PUM1 PUF domain R4-DHC is 4.45 log2 enrichment (interaction score).
For the sequence “GGCUAGAACUAGUGGAUCCCCCGGCGCCCGGCGGCUCGAGCCCGGGUAAGCGUAAAUAGUCUGCAUGCCGCCGGGCGCCAUGCCUGCAGGUCGACUCUAGAAAACAUG”, the binding signal with PUM1 PUF domain R8-RHG was 4.32 log2 enrichment (interaction score).

The values are drawn from PMC8384837, “Expanding the binding specificity for RNA recognition by a PUF domain”.
